The values that follow come from PubChem BioAssay (NCATS).

Experiment [1] in a line: Quantitative High-Throughput drug screen in 47 multiple myeloma cell lines against the NCATS MIPE library collection: KHM11_PLB cell viability assay (AID 1918962). Note: nearly all actives have a fitted effect of over 35% in size. In short, it runs like this:
(§1)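 Myeloma cell lines, 500 cells per well, exposed to MIPE 4.0 library compounds for 48 h at 37C, 5% CO2. Viability from ATP by CellTiter-Glo luminescence; normalised to DMSO (100%) and media-only (0%) wells.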

Experiment [2] can be described thus: Quantitative High-Throughput drug screen in 47 multiple myeloma cell lines against the NCATS MIPE library collection: JIM3_ECACC cell viability assay (AID 1918963; note: nearly all actives have a fitted effect of over 35% in size). In a few lines: as §1
Experiment [3] can be described thus: Quantitative High-Throughput drug screen in 47 multiple myeloma cell lines against the NCATS MIPE library collection: JIM1_ECACC cell viability assay (AID 1918964). In short, it runs like this:
(§2)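 CellTiter-Glo ATP luminescence gave viability after 48 h compound treatment at 37C of 500 multiple myeloma cells per well. Normalisation used DMSO-only wells as 100% and media-only wells as 0% viability; primary qHTS of approved and investigational drugs.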

Experiment [4] in a line: Quantitative High-Throughput drug screen in 47 multiple myeloma cell lines against the NCATS MIPE library collection: INA6_PLB cell viability assay (AID 1918965; note: nearly all actives have a fitted effect of over 55% in size). In a few lines:
as §1

The nature of experiment [5]: Quantitative High-Throughput drug screen in 47 multiple myeloma cell lines against the NCATS MIPE library collection: JJN3_DSMZ cell viability assay (AID 1918966; note: nearly all actives have a fitted effect of over 50% in size). In short, it runs like this: as §2
Experiment [6] is described as follows: Quantitative High-Throughput drug screen in 47 multiple myeloma cell lines against the NCATS MIPE library collection: H1112_PLB cell viability assay (AID 1918967; note: nearly all actives have a fitted effect of over 30% in size). In short, it runs like this:
as §2

Experiment [7] is described as follows: Quantitative High-Throughput drug screen in 47 multiple myeloma cell lines against the NCATS MIPE library collection: Karpas25_ECACC cell viability assay (AID 1918968; note: nearly all actives have a fitted effect of over 35% in size). In a few lines:
as §2

Experiment [8] can be described thus: Quantitative High-Throughput drug screen in 47 multiple myeloma cell lines against the NCATS MIPE library collection: KMS27_JCRB cell viability assay (AID 1918970). Note: nearly all actives have a fitted effect of over 30% in size. The following applies: KMS27 myeloma cells, CellTiter-Glo ATP viability, 48 h; viability (% of DMSO): at 45.8 µM (top of the series). In short, it runs like this: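 CellTiter-Glo luminescence after 48 h drug exposure at 37 °C; 500 cells/well, 1536-well format, pin-tool compound addition; DMSO = 100%, media-only = 0% viability.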

A short description of experiment [9]: Quantitative High-Throughput drug screen in 47 multiple myeloma cell lines against the NCATS MIPE library collection: KMS12BM_JCRB cell viability assay (AID 1918971). Note: nearly all actives have a fitted effect of over 35% in size. In short, it runs like this: (§3)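 Myeloma cells (500 per well) were exposed to MIPE 4.0 compounds by pin transfer and incubated 48 hours at 37C, 5% CO2. Viability was read as ATP by CellTiter-Glo luminescence, normalised to DMSO (100%) and media-only (0%) wells.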

A short description of experiment [10]: Quantitative High-Throughput drug screen in 47 multiple myeloma cell lines against the NCATS MIPE library collection: KMS12PE_JCRB cell viability assay (AID 1918972). Note: nearly all actives have a fitted effect of over 30% in size. In a few lines:
as §1

The nature of experiment [11]: Quantitative High-Throughput drug screen in 47 multiple myeloma cell lines against the NCATS MIPE library collection: KMS20_JCRB cell viability assay (AID 1918973). Note: nearly all actives have a fitted effect of over 45% in size. In short, it runs like this: as §2
Experiment [12] in a line: Quantitative High-Throughput drug screen in 47 multiple myeloma cell lines against the NCATS MIPE library collection: KMS26_JCRB cell viability assay (AID 1918975). Note: nearly all actives have a fitted effect of over 45% in size. In short, it runs like this: as §3
A short description of experiment [13]: Quantitative High-Throughput drug screen in 47 multiple myeloma cell lines against the NCATS MIPE library collection: MMM1_PLB cell viability assay (AID 1918976). Note: nearly all actives have a fitted effect of over 35% in size. In short, it runs like this:
(§4)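 500 cells/well per myeloma line exposed to pinned MIPE 4.0 compounds for 48 h at 37 °C, 5% CO2. Viability read as ATP by CellTiter-Glo luminescence, normalised to DMSO-only (100%) and media-only (0%) wells.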

A short description of experiment [14]: Quantitative High-Throughput drug screen in 47 multiple myeloma cell lines against the NCATS MIPE library collection: MOLP8_DSMZ cell viability assay (AID 1918977). Note: nearly all actives have a fitted effect of over 45% in size. In a few lines: as §4
The nature of experiment [15]: Quantitative High-Throughput drug screen in 47 multiple myeloma cell lines against the NCATS MIPE library collection: NCIH929_DSMZ cell viability assay (AID 1918978). Note: nearly all actives have a fitted effect of over 35% in size. In short, it runs like this:
as §4

A short description of experiment [16]: Quantitative High-Throughput drug screen in 47 multiple myeloma cell lines against the NCATS MIPE library collection: OCIMY1_PLB cell viability assay (AID 1918979). Note: nearly all actives have a fitted effect of over 35% in size. In short, it runs like this: as §4
The nature of experiment [17]: Quantitative High-Throughput drug screen in 47 multiple myeloma cell lines against the NCATS MIPE library collection: MM1S_ATCC cell viability assay (AID 1918980). Note: nearly all actives have a fitted effect of over 45% in size. In short, it runs like this:
as §4

Experiment [18] can be described thus: Quantitative High-Throughput drug screen in 47 multiple myeloma cell lines against the NCATS MIPE library collection: MM1R_ATCC cell viability assay (AID 1918981). Note: nearly all actives have a fitted effect of over 35% in size. In a few lines: as §4
Experiment [19] can be described thus: Quantitative High-Throughput drug screen in 47 multiple myeloma cell lines against the NCATS MIPE library collection: KMS21BM_JCRB cell viability assay (AID 1918974). The following applies: ATP luminescence, 48 h; viability: at 45.8 µM (top of the series). In short, it runs like this:
as §2

A short description of experiment [20]: Quantitative High-Throughput drug screen in 47 multiple myeloma cell lines against the NCATS MIPE library collection: Karpas417_ECACC cell viability assay (AID 1918961). The following applies: Karpas417 myeloma viability, CellTiter-Glo ATP luminescence, 48 h; viability (% of DMSO): at 45.8 µM (top of the series). In a few lines: as §1
In general terms: In ATP-based viability assays light output follows the ATP content of the culture.

Results filed as inconclusive are left out. Calls of active or inactive are those of the source. Calls come from the whole dose curve; as a rule, active = well fitted curve in the direction sought with a large enough effect; inconclusive = small, poorly fitted or top-dose-only effect, or another doubt; inactive = no such curve, though single readings can be large; an effect the other way counts as inactive or inconclusive.
Potency is the fitted concentration of half-maximal effect.

Regarding `CN(CC(=O)N(Cc1ccc(C2CCCCC2)cc1)c1ccc(C(=O)O)c(O)c1)S(=O)(=O)c1c(F)c(F)c(F)c(F)c1F`, the Potency in experiment [1] is 14800 nM (active); in experiment [2], 9350 nM (active); in [3], 3320 nM (active); in [4], 6620 nM (active); in experiment [5] it was 18700 nM (active); in experiment [6], 18700 nM (active). The Potency in [7] was 5260 nM (active); in [8], 3320 nM (active); in experiment [9] it was 29600 nM (active); in experiment [10], 7430 nM (active); in [11], 6620 nM (active); in [12] it was 20900 nM (active). Also, the Potency in experiment [13] was 20900 nM (active); in experiment [14], 18700 nM (active); in experiment [15], 4180 nM (active); in [16], 33200 nM (active); in experiment [17], 7430 nM (active); in experiment [18], 8330 nM (active).
With `O=C1NC(=O)C(=Cc2ccc3nccc(-c4ccncc4)c3c2)S1`, the Potency in [1] is 46.9 nM (active); in experiment [2], 296 nM (active); in experiment [3], 29.6 nM (active); in [4] it was 148 nM (active); in experiment [5], 93.5 nM (active); in experiment [6], 1050 nM (active). The Potency was 29.6 nM (active) in experiment [7]; 29.6 nM (active) in experiment [8]; 332 nM (active) in experiment [9]; 332 nM (active) in experiment [10]; 93.5 nM (active) in experiment [11]; 166 nM (active) in experiment [19]. Moreover, the Potency was 187 nM (active) in experiment [12]; 235 nM (active) in experiment [13]; 166 nM (active) in [14]; 29.6 nM (active) in [15]; 235 nM (active) in experiment [16]; 105 nM (active) in experiment [18].
For the compound `CCC(C=C[C@@H]1OC(=O)C=C[C@H]1C)=C[C@H](C)CC=CC(C)=C[C@@H](C)C(=O)[C@@H](C)[C@H](O)[C@@H](C)CC(C)=CC(=O)O`, the Potency in experiment [1] was 43.9 nM (active); in [2] it was 34.9 nM (active); in [3], 15.6 nM (active); in experiment [4], 15.6 nM (active); in experiment [5], 22 nM (active); in experiment [6] it was 39.2 nM (active). The Potency in experiment [7] is 19.6 nM (active); in [8], 9.8 nM (active); in [9], 19.6 nM (active); in experiment [10], 19.6 nM (active); in [11], 8.8 nM (active); in [12], 31.1 nM (active). The Potency in experiment [13] is 27.7 nM (active); in experiment [14], 19.6 nM (active); in experiment [15] it was 19.6 nM (active); in [16], 27.7 nM (active); in experiment [17] it was 15.6 nM (active); in [18] it was 9.8 nM (active).
For the compound `CC(N[C@H]1CCCC[C@H]1NC(=O)c1ccc(Cl)cc1)c1cccc2ccccc12` (some centres undefined), the Potency in experiment [20] is 46.9 nM (active); in [6], 20900 nM (active); in experiment [7] it was 14800 nM (active); in experiment [8] it was 118 nM (active); in [17] it was 8330 nM (active). Also, the Potency entry in experiment [12], in experiment [14] and in experiment [16] was “inactive” throughout.
Take `C=CC[C@@H]1C=C(C)C[C@H](C)C[C@H](OC)[C@H]2O[C@@](O)(C(=O)C(=O)N3CCCC[C@H]3C(=O)O[C@H](C(C)=C[C@@H]3CC[C@H](O)[C@H](OC)C3)[C@@H](C)[C@@H](O)CC1=O)[C@@H](C)C[C@@H]2OC`: the Potency is 2640 nM (active) in [1]; 3720 nM (active) in experiment [2]; 1180 nM (active) in [3]; 935 nM (active) in experiment [4]; 662 nM (active) in experiment [5]; 3320 nM (active) in [6]. Also, the Potency in experiment [7] is 2960 nM (active); in experiment [8], 743 nM (active); in [9], 1480 nM (active); in experiment [10] it was 1870 nM (active); in experiment [12] it was 935 nM (active); in experiment [13], 3320 nM (active). Moreover, the Potency was 1320 nM (active) in experiment [14]; 3320 nM (active) in experiment [15]; 2640 nM (active) in [16]; 1180 nM (active) in [17]; 833 nM (active) in experiment [18].
